Data published in PubChem BioAssay (NCATS).
Results filed as inconclusive are left out. Entries that show only a call come without a potency. Calls of active or inactive are those of the source. The call rests on the fitted dose curve; in most records, active means well fitted curve in the direction sought with a large enough effect; inconclusive means small, poorly fitted or top-dose-only effect, or another doubt; inactive means no such curve, though single readings can be large; an effect the other way counts as inactive or inconclusive.

Key:
[1] = qHTS for ATAD5 Antagonist screened against the NCATS CANVASS Library (AID 1347370); details: HEK293T-ATAD5-luc, 5-FUrd stimulated, luminescence, 16 h; series mostly up to 46.1 µM;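 further: HEK293T cells carrying an ATAD5 luciferase reporter co-treated with 10 µM 5-fluorouridine; nearly all actives have a fitted effect of over 65% in size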
How it was run: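 HEK293T cells with stably integrated ATAD5-luciferase reporter, 2000/well, 5 h attachment; compounds plus 10 µM 5-fluorouridine, 16 h at 37 °C. Luciferase luminescence read, with CellTiter-Fluor viability read first.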

[2] = J3T Cancer Cell Toxicity qHTS against the NCATS CANVASS Library (AID 1347371); details: J3T dog glioma viability, ATP luminescence, 72 h; series mostly up to 46.1 µM
How it was run: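 Cells plated at 500 per well, compounds pin-transferred, plates incubated 72 hr at 37C, then CellTiterGlo added and luminescence read to measure ATP content.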

[3] = molecular target: Nuclear receptor subfamily 1 group I member 3 (Homo sapiens) (UniProt Q14994); test: qHTS for Constitutive Androstane Receptor (CAR) Antagonist screened against the NCATS CANVASS Library (AID 1347372); details: HepG2-hCAR-CYP2B6 luciferase, CITCO-stimulated antagonist mode; series mostly up to 46.1 µM;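 further: cells stimulated with 50 nM CITCO agonist so inhibition reflects antagonism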
Chain of Nuclear receptor subfamily 1 group I member 3 (Homo sapiens) (Q14994 whole entry, looked up): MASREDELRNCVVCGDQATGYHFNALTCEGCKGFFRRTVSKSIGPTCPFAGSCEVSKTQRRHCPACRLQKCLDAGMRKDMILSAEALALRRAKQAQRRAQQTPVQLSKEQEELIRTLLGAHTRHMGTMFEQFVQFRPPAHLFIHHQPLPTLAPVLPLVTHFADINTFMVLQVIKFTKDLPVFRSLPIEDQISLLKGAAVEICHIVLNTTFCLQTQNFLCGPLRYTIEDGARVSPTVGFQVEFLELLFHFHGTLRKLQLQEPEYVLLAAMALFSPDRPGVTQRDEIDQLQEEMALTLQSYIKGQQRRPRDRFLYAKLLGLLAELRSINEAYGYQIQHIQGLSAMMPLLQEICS
How it was run: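 HepG2 cells stably carrying hCAR and a CYP2B6-2.2kb luciferase reporter were exposed to compounds plus 50 nM CITCO for 24hr at 37C. CAR activity was read by ONE-Glo luminescence, with viability measured first by CellTiter-Fluor.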

[4] = molecular target: Nuclear receptor subfamily 1 group I member 3 (Homo sapiens) (UniProt Q14994); test: qHTS for Constitutive Androstane Receptor (CAR) Agonist screened against the NCATS CANVASS Library (AID 1347373); details: HepG2-hCAR-CYP2B6 luciferase reporter, ONE-Glo luminescence; series mostly up to 46.1 µM;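 further: every well also contained 1.5 µM PK11195 alongside the test compound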
Source text: (§1) Natural products and their derivatives continue to be wellsprings of nascent therapeutic potential. However, many laboratories have limited resources for biological evaluation, leaving their previously isolated or synthesized compounds largely or completely untested. To address this issue, the Canvass library of natural products was assembled (https://tripod.nih.gov/canvass), in collaboration with academic and industry researchers, for quantitative high-throughput screening (qHTS) across a diverse set of cell-based and biochemical assays. The pure (>85% purity by liquid chromatography/mass spectrometry [LC/MS]) Canvass library of 346 natural products were submitted by 45 academic laboratories and companies around the world. We collected pure natural products to circumvent deconvolution and structure elucidation due to time and resource limitations. The library was formatted into 1536-well plates and evaluated in 50 qHTS (in an 11-pnt concentration series) bioassays with broad scope of disease-relevant mechanisms. The resulting data set from 50 different assays was then systematically analyzed to identify overall trends and specific natural products with interesting biological activities. Reported herein are the results of each individual qHTS and their corresponding assay protocol. The constitutive androstane receptor (CAR) is a nuclear receptor which regulates multiple drug metabolizing enzymes (DMEs) and transporters. […]
Material: A double-stable (hCAR and CYP2B6-2.2kb) transfected cell line, derived from human hepatoma (HepG2) cells, was utilized for the duration of the quantitative high-throughput screens. […] A first readout of fluorescence signal was acquired via the ViewLux (PerkinElmer) plate reader using a FITC dichroic mirror, excitation 405/10 nm filter, and emission 540/25 nm filter; and using 65 light energy, 1 second exposure, and 2x binning settings. […] A second readout of luminescence signal was acquired via the ViewLux plate reader using a clear emission filter, 10 second exposure, 2x binning settings. […]

[5] = qHTS for Hypoxia signaling pathway (HIF-1) antagonists against the NCATS CANVASS Library (AID 1347374); details: HRE-bla ME-180 cells, HIF-1 beta-lactamase reporter, CoCl2; further: potency means the concentration at half of the fitted maximal effect; nearly all actives have a fitted effect of over 60% in size
Source text: as §1, with “The pure (>85% purity by liquid chromatography/mass spectrometry [LC/MS]) Canvass library of 346 natural products were submitted by 45 academic laboratories and companies around the world.” left out, “[…] The compounds were also tested for auto fluorescence that may interfere with” for “Reported herein are”, “biological target readout resulting in potential false positives and/or negatives.” for “results of each individual qHTS and their corresponding assay protocol. The constitutive androstane receptor (CAR) is a nuclear receptor which regulates multiple drug metabolizing enzymes (DMEs) and transporters.”
HIF-1 antagonist assay protocol: 1. […] The fluorescence intensity was obtained using the EnVision (PerkinElmer, Shelton, CT) plate reader using a 405 nm excitation, and 460 and 530 nm emission filters. […]

[6] = qHTS for Hypoxia signaling pathway (HIF-1) agonists against the NCATS CANVASS Library (AID 1347375); details: HRE-bla ME-180 cells, HIF-1 beta-lactamase reporter, 17 h; series mostly up to 38.3 µM
How it was run: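 ME-180 HRE-bla reporter cells; 2,000/well, 0.5% dialyzed FBS; cpd added after 5 h, 17 h 37C/5% CO2; CCF4-AM 2 h RT; FRET 460/530 nm; CellTiter-Glo viability same wells, 30 min.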

[7] = 10-beta competent E. coli microbial cell viability qHTS against the NCATS CANVASS Library (AID 1347376); details: E. coli 10-beta viability, BacTiter-Glo ATP luminescence, overnight; series mostly up to 46.1 µM
Source text: Natural products and their derivatives continue to be wellsprings of nascent therapeutic potential. However, many laboratories have limited resources for biological evaluation, leaving their previously isolated or synthesized compounds largely or completely untested. To address this issue, the Canvass library of natural products was assembled (https://tripod.nih.gov/canvass), in collaboration with academic and industry researchers, for quantitative high-throughput screening (qHTS) across a diverse set of cell-based and biochemical assays. The pure (>85% purity by liquid chromatography/mass spectrometry [LC/MS]) Canvass library of 346 natural products were submitted by 45 academic laboratories and companies around the world. We collected pure natural products to circumvent deconvolution and structure elucidation due to time and resource limitations. The library was formatted into 1536-well plates and evaluated in 50 qHTS (in an 11-pnt concentration series) bioassays with broad scope of disease-relevant mechanisms. The resulting data set from 50 different assays was then systematically analyzed to identify overall trends and specific natural products with interesting biological activities. Reported herein are the results of each individual qHTS and their corresponding assay protocol. The BacTiter-Glo microbial cell viability assay is a homogeneous method for determining the number of viable bacterial cells in culture based on quantitation of the ATP present. ATP is an indicator of metabolically active cells. The homogeneous assay procedure involves adding a single reagent (BacTiter-GloTM Reagent) directly to bacterial cells in medium and measuring luminescence. National Center for Advancing Translational Sciences (NCATS), Rockville, MD National Institute of Health (NIH), Bethesda, Maryland
10-beta competent E.coli cytotoxicity protocol: 1. […] Luminescence signal was acquired via the ViewLux plate reader using a clear emission filter, 2 second exposure and 2x binning settings.

[8] = DH5-alpha competent E. coli microbial cell viability qHTS against the NCATS CANVASS Library (AID 1347377); details: BacTiter-Glo ATP luminescence, overnight; series mostly up to 46.1 µM
How it was run: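 qHTS, 11-pt; E. coli DH5-alpha, 0.2 OD; o/n 37C/5% CO2; BacTiter-Glo, 20 min RT; luminescence.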

[9] = qHTS for H2AX Agonists against the NCATS CANVASS Library (AID 1347378); details: CHO-K1 H2AX phosphorylation, HTRF TR-FRET, 3 h; series mostly up to 76.9 µM;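 further: phospho-H2AX S139 level in CHO-K1 lysates by TR-FRET emission ratio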
How it was run: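 Following overnight seeding, CHO-K1 cells are incubated with a concentration series of compound for 3 hr at 37C (final DMSO 0.76%). Cells are then lysed, detection antibodies added, and emission ratio 665/620 nm recorded after 24 hr at room temperature.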

[10] = MCF7 Cancer Cell Toxicity qHTS against the NCATS CANVASS Library (AID 1347369); details: MCF7 viability, ATP luminescence (CellTiter-Glo), 72 h; at 46 µM (top of the series)
How it was run: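 Cytotoxicity is measured by ATP content: MCF7 cells at 500 per well receive an 11-point compound series and, after 72 hr at 37C, are lysed with CellTiterGlo for luminescence.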

Row | Structure (SMILES) | outcome [1] | outcome [2] | outcome [3] | outcome [4] | Potency [5] | outcome [6] | outcome [7] | outcome [8] | outcome [9] | outcome [10]
1 | O=C(O)C(O)Cc1ccc(O)c(O)c1 (stereo not given) | inactive | inactive | inactive | inactive | 8.38 µM (active) | inactive | inactive | inactive | inactive | –
2 | COC(=O)[C@@H]1[C@H]2C[C@H]3c4[nH]c5ccccc5c4CCN3C[C@@H]2CC[C@@H]1O | inactive | inactive | inactive | inactive | – | – | inactive | inactive | inactive | inactive
3 | O=c1cc(-c2ccccc2)oc2cc(O)c(O)c(O)c12 | inactive | inactive | inactive | inactive | – | inactive | inactive | – | inactive | inactive
